# Reference: PubChem BioAssay
# Calls of active or inactive are those of the source.
# Legend:
# [1] = optical density shifts of acrAB sulA E. coli – strain DRC41, OD650, 48 h, E. coli filamentation inducer project, primary screen (AID 1152); settings: higher = more signal, called active from +8 up or from −8 down;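 also: E. coli MC1000 strain DRC41 lacking acrAB efflux pump and sulA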
# [2] = probe aLefty1 binding on compound microarray – biochemical, small-molecule microarray, 635/667 nm fluorescence, primary screen (AID 1153); settings: higher = more signal;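 also: score merges spot fluorescence with signal-to-noise ratio from the scanned slide images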
# [3] = plasmodial surface anion channel blockers, osmotic lysis – cell-based, P. falciparum Indochina, OD700, 1 h, primary screen (AID 1154); settings: P. falciparum Indochina infected RBC osmotic lysis, higher = more signal, called active from +8 up or from −8 down
# [4] = plasmodial surface anion channel blockers, osmotic lysis – cell-based, P. falciparum Indochina, OD700, 2 h, primary screen (AID 1155);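 also: lysis reports solute entry through the parasite surface anion channel PSAC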; settings: P. falciparum Indochina infected erythrocytes, higher = more signal, called active from +8 up or from −8 down
# [5] = changes in parasitized red cell lysis, either direction – P. falciparum Indochina, OD700, 3 h, PSAC antagonist project, primary screen (AID 1156); settings: P. falciparum-infected erythrocytes, osmotic lysis, higher = more signal, called active from +8 up or from −8 down
# [6] = plasmodial surface anion channel blockers, osmotic lysis – cell-based, P. falciparum Indochina, OD700, 18 h, primary screen (AID 1157); settings: P. falciparum Indochina infected erythrocytes, osmotic lysis OD700, 18 h; higher = more signal, called active from +8 up or from −8 down
# [7] = S6 kinase pathway phospho-S6 level changes – cell-based, A549, cytoblot, luminescence, serum-stimulated, primary screen (AID 1158); settings: 5 h, higher = more signal;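 also: serum-stimulated A549 lung adenocarcinoma cells; signal is phosphorylated S6 detected by cytoblot immunostaining with HRP secondary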
# [8] = target: NADPH oxidase 2 (Homo sapiens) (UniProt P04839); experiment: compounds shifting NOX2 Amplex Red fluorescence – cell-based, HEK293-NOX2, PMA-stimulated, NOX inhibitor project, primary screen (AID 1159); settings: 45 min, higher = more signal, called active from +8 up or from −8 down; also: test concentration not given here
# [9] = target: NADPH oxidase 4 (Homo sapiens) (UniProt Q9NPH5); experiment: compounds shifting NOX4 Amplex Red fluorescence – cell-based, HEK293-NOX4, tetracycline-induced, NOX inhibitor project, primary screen (AID 1160); settings: HEK293-NOX4, Amplex Red H2O2 fluorescence, 45 min; higher = more signal, called active from +8 up or from −8 down
# [10] = target: NADPH oxidase 5 (Homo sapiens) (UniProt Q96PH1); experiment: compounds shifting NOX5 Amplex Red fluorescence – cell-based, HEK293-NOX5, NOX inhibitor project, primary screen (AID 1161); settings: HEK293-NOX5, ionomycin, 45 min, higher = more signal
# [11] = compound effects on lung adenocarcinoma cell viability – A549, calcein-AM fluorescence, 48 h, basal, profiling panel (AID 1162); settings: higher = more signal; also: test concentration not given here
# [12] = compound effects on differentiated 3T3-L1 adipocyte viability – cell-based, 3T3-L1 adipocytes, calcein-AM fluorescence, 48 h, basal, profiling panel (AID 1163); settings: 3T3-L1 adipocytes viability, higher = more signal; also: test concentration not given here
# [13] = compound effects on hepatocellular carcinoma cell viability – HepG2, calcein-AM fluorescence, 48 h, basal, profiling panel (AID 1164); settings: higher = more signal; also: test concentration not given here
# [14] = compound effects on multiple myeloma cell viability – MM1S, calcein-AM fluorescence, 48 h, basal, profiling panel (AID 1165); settings: higher = more signal;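 also: viability of MM1S multiple myeloma cells under basal unstimulated conditions; test concentration not given here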
# [15] = calcein-AM signal in unstimulated myeloma cells – cell-based, calcein-AM fluorescence, 48 h, PK04 Diversity Set, profiling panel (AID 1166); settings: RPMI8226 myeloma viability, higher = more signal;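 also: cells grown under basal conditions without added stimulus; test concentration not given here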
# [16] = JC-1 mitochondrial signal, unstimulated HepG2 cells – cell-based, JC-1 fluorescence, 24 h, 100 nL compound, profiling panel (AID 1167); settings: HepG2 mitochondrial potential, higher = more signal; also: test concentration not given here
# [17] = JC-1 mitochondrial signal, unstimulated adipocytes – cell-based, JC-1 fluorescence, 3T3-L1 adipocytes, 24 h, 100 nL compound, profiling panel (AID 1168); settings: JC-1 mitochondrial fluorescence, higher = more signal, called active from +8 up or from −8 down; also: test concentration not given here
# [18] = JC-1 mitochondrial signal, unstimulated myeloma cells – cell-based, JC-1 fluorescence, RPMI8226, 24 h, 100 nL compound, profiling panel (AID 1169); settings: JC-1 mitochondrial potential fluorescence, higher = more signal; also: test concentration not given here
# [19] = JC-1 mitochondrial signal, unstimulated MM1S myeloma – cell-based, JC-1 fluorescence, 24 h, 100 nL compound, profiling panel (AID 1170); settings: MM1S mitochondrial potential, higher = more signal; also: test concentration not given here
# [20] = resazurin metabolic signal in A549 cells – cell-based, resazurin fluorescence, 24 h, PK04 Diversity Set, profiling panel (AID 1171); settings: A549 viability, higher = more signal, called active from +8 up or from −8 down; also: test concentration not given here
# Sequence of NADPH oxidase 4 (Homo sapiens) (Q9NPH5 whole entry, looked up): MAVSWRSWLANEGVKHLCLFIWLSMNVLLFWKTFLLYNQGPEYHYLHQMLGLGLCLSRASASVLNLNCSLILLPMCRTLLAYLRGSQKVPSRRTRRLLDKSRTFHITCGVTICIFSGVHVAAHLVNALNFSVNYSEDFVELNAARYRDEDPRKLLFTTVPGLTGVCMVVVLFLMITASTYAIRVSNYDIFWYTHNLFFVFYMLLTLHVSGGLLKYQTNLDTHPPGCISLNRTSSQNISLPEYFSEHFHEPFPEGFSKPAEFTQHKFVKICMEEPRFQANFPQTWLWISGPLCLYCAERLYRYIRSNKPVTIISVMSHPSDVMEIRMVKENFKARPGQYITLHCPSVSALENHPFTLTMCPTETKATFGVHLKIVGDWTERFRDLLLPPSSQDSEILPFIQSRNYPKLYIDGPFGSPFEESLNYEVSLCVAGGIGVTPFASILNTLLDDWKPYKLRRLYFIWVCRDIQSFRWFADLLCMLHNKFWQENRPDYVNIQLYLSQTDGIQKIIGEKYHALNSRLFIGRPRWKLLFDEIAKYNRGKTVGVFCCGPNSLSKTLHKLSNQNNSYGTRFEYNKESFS
# Sequence of NADPH oxidase 2 (Homo sapiens) (P04839 whole entry, looked up): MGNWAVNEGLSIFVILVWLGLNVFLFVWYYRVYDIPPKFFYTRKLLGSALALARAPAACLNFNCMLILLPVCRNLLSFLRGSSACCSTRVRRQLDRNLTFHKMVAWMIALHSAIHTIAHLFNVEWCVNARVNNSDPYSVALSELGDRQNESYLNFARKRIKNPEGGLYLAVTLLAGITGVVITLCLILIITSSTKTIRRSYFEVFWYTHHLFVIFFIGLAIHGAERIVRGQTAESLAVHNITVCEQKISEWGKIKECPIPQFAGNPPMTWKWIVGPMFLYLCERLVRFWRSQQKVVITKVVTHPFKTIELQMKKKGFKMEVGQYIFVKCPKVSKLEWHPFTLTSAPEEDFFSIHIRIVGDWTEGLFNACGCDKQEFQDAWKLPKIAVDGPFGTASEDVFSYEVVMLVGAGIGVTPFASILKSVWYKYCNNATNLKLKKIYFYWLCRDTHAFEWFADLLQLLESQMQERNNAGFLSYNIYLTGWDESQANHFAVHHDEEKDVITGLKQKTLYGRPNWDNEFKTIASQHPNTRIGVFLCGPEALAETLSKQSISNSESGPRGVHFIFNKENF
# Sequence of NADPH oxidase 5 (Homo sapiens) (Q96PH1 whole entry, looked up): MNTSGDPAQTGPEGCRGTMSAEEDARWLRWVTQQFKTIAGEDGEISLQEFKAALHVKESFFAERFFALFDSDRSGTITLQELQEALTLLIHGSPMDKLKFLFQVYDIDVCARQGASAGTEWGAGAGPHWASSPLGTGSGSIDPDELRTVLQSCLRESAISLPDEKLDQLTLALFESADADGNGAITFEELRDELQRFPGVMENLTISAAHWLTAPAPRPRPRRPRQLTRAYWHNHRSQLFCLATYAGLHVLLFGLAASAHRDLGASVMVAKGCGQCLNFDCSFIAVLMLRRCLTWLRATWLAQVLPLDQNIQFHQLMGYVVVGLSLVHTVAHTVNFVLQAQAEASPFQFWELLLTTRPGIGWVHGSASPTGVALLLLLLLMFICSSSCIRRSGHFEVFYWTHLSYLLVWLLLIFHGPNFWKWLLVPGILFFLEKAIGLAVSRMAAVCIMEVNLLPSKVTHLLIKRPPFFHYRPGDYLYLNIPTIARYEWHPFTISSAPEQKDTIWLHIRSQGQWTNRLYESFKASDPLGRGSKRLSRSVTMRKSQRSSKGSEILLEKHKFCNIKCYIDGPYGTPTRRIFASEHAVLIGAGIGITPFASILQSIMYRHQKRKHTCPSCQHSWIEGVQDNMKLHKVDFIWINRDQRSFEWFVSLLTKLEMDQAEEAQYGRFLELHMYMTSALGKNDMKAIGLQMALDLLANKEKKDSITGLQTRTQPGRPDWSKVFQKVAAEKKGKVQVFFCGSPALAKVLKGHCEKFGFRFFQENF
Compound,z-score [1],composite z-score [2],z-score [3],z-score [4],z-score [5],z-score [6],z-score [7],z-score [8],z-score [9],z-score [10],z-score [11],z-score [12],z-score [13],z-score [14],z-score [15],z-score [16],z-score [17],z-score [18],z-score [19],z-score [20]
CC(=O)NCCCC[C@@H]1NC(=O)[C@@H]2C[C@H](C(=O)NCCCCCCN)[C@H](c3cccc(OCCO)c3)N2C1=O,-0.813 (inactive),0.0455,9.65 (active),0.503 (inactive),0.819 (inactive),0.351 (inactive),-0.42,0.892 (inactive),0.353 (inactive),-0.568,-0.182,0.691,0.268,0.213,-0.413,-1.26,-0.0165 (inactive),0.648,0.0193,-0.358 (inactive)
[N-]=[N+]=Nc1ccccc1[C@@H]1OC(c2ccc(OCCCO)cc2)=N[C@]1(Cc1ccccc1)C(=O)NCc1ccccc1,-0.165 (inactive),0.703,31.6 (active),29.2 (active),3.08 (inactive),7.04 (inactive),-0.403,-2.11 (inactive),1.15 (inactive),0.377,-1.17,-0.0535,-2.13,-3.35,-3.8,-2.02,0.976 (inactive),-1.14,-2.59,-1.48 (inactive)
CCc1cccc(NC(=O)O[C@H]2[C@H](OC(=O)Nc3ccccc3)[C@H](OC(=O)Nc3ccccc3)[C@@H](OC)O[C@@H]2CO)c1,-1.42 (inactive),0.253,10.1 (active),3.34 (inactive),-1.53 (inactive),1.92 (inactive),0.213,-1.12 (inactive),-0.593 (inactive),-1.3,-1.97,1.18,-5.14,-3.46,-4.3,-2.34,0.867 (inactive),-1.2,-2.32,-4.35 (inactive)
CCCNC(=O)[C@@]1(Sc2ccc(C)cc2)CC(=O)N(C2CCCCC2)[C@@H]1c1ccc(CO)cc1I,-0.629 (inactive),-0.525,4.93 (inactive),0.465 (inactive),0.0133 (inactive),0.376 (inactive),-0.328,0.82 (inactive),0.142 (inactive),1.61,0.14,0.53,0.265,-2.15,-2.58,-0.478,-0.764 (inactive),-0.503,-1.04,0.696 (inactive)
O=C1NC(=O)C2C1C=CC(C(O)c1ccccn1)N2Nc1ccc(Cl)cc1Cl (stereo not given),-0.889 (inactive),0.121,0.625 (inactive),0.435 (inactive),-0.343 (inactive),0.949 (inactive),-0.881,-1.39 (inactive),-4.83 (inactive),-3.38,-0.881,-0.253,-0.707,-0.588,-0.54,-1.36,-0.766 (inactive),-0.05,-0.173,-0.572 (inactive)
